The campaign covered roughly 5,500 compounds. About 2,000 (36%) were called active. Inconclusive results (about 18%) are left out. Cut-off read from the data, not from the text of the source: active = normalized growth mostly below about 0.91 (no sharp cut-off); inconclusive = no clear call, values can overlap the other calls; inactive = mostly above about 0.92. Some of the results follow.
Assay: chemical genetic growth profiling, strain panel (AID 1159580);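 note: tested at 20 µM; growth read once vehicle control cultures reached saturation at 30 °C; 1 = growth at the plate median or of vehicle wells; lower values mean less growth of the strain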
Conditions: growth OD

Measured: normalized growth

CCN(CC)CCOC(=O)C(c1ccccc1)c1ccccc1
inactive: S. cerevisiae deletion strains, locus YKL068W, active compounds read low 0.986 | S. cerevisiae deletion strains, locus YKL085W, strain MDH1 (second series), active compounds read low 0.994 | S. cerevisiae deletion strains, locus YKL085W, strain MDH1, active compounds read low 0.994 | S. cerevisiae deletion strains, locus YKL160W, strain elf1, active compounds read low 0.985 | S. cerevisiae deletion strains, locus YKL190W, strain CNB1, active compounds read low 0.989 | S. cerevisiae deletion strains, locus YKR001C, strain vps1, active compounds read low 1 | S. cerevisiae deletion strains, locus YKR026C, strain gcn3, active compounds read low 0.963 | S. cerevisiae deletion strains, locus YKR091W, strain srl3, active compounds read low 0.98 | S. cerevisiae deletion strains, locus YLL001W, strain dnm1, active compounds read low 0.952 | S. cerevisiae deletion strains, locus YLL026W, active compounds read low 0.971 | S. cerevisiae deletion strains, locus YLL041C, strain sdh2, active compounds read low 0.974 | S. cerevisiae deletion strains, locus YLR027C, strain aat2, active compounds read low 0.985 | S. cerevisiae deletion strains, locus YLR039C, strain RIC1, active compounds read low 1 | S. cerevisiae deletion strains, locus YLR058C, strain SHM2, active compounds read low 0.999 | S. cerevisiae deletion strains, locus YLR102C, strain apc9, active compounds read low 0.988 | S. cerevisiae deletion strains, locus YLR113W, strain HOG1, active compounds read low 0.965 | S. cerevisiae deletion strains, locus YLR221C, strain rsa3, active compounds read low 1 | S. cerevisiae deletion strains, locus YLR258W, strain gsy2, active compounds read low 0.963 | S. cerevisiae deletion strains, locus YLR262C, strain YPT6 (second series), active compounds read low 0.966 | S. cerevisiae deletion strains, locus YLR262C, strain YPT6, active compounds read low 1 | S. cerevisiae deletion strains, locus YLR268W, strain sec22, active compounds read low 0.984 | S. cerevisiae deletion strains, locus YLR320W, strain mms22, active compounds read low 1.01 | S. cerevisiae deletion strains, locus YLR330W, strain CHS5, active compounds read low 0.991 | S. cerevisiae deletion strains, locus YLR342W, strain FKS1 (second series), active compounds read low 0.988 | S. cerevisiae deletion strains, locus YLR342W, strain FKS1, active compounds read low 0.968 | S. cerevisiae deletion strains, locus YLR357W, strain rsc2, active compounds read low 0.982 | S. cerevisiae deletion strains, locus YLR370C, strain arc18, active compounds read low 0.945 | S. cerevisiae deletion strains, locus YLR371W, strain rom2, active compounds read low 1 | S. cerevisiae deletion strains, locus YLR384C, strain iki3, active compounds read low 0.97 | S. cerevisiae deletion strains, locus YLR418C, strain cdc73, active compounds read low 0.961 | S. cerevisiae deletion strains, locus YML016C, strain PPZ1, active compounds read low 0.998 | S. cerevisiae deletion strains, locus YML032C, strain rad52, active compounds read low 1 | S. cerevisiae deletion strains, locus YML120C, strain ndi1, active compounds read low 0.961 | S. cerevisiae deletion strains, locus YML124C, strain tub3, active compounds read low 0.992 | S. cerevisiae deletion strains, locus YMR058W, strain fet3, active compounds read low 0.97 | S. cerevisiae deletion strains, locus YMR078C, strain ctf18, active compounds read low 0.983 | S. cerevisiae deletion strains, locus YMR125W, strain sto1, active compounds read low 0.949 | S. cerevisiae deletion strains, locus YMR129W, active compounds read low 0.975 | S. cerevisiae deletion strains, locus YMR205C, strain PFK2, active compounds read low 0.971 | S. cerevisiae deletion strains, locus YMR223W, strain ubp8, active compounds read low 0.98 | S. cerevisiae deletion strains, locus YMR231W, strain pep5, active compounds read low 0.977 | S. cerevisiae deletion strains, locus YMR263W, strain SAP30, active compounds read low 0.991 | S. cerevisiae deletion strains, locus YMR307W, strain GAS1, active compounds read low 1.02 | S. cerevisiae deletion strains, locus YNL067W, strain RPL9B, active compounds read low 1.01 | S. cerevisiae deletion strains, locus YNL071W, strain lat1, active compounds read low 0.973 | S. cerevisiae deletion strains, locus YNL128W, strain TEP1, active compounds read low 0.968 | S. cerevisiae deletion strains, locus YNL183C, strain NPR1, active compounds read low 0.94 | S. cerevisiae deletion strains, locus YNL209W, strain ssb2, active compounds read low 0.969 | S. cerevisiae deletion strains, locus YNL233W, strain BNI4, active compounds read low 1.03 | S. cerevisiae deletion strains, locus YNL248C, strain rpa49, active compounds read low 0.976 | S. cerevisiae deletion strains, locus YNL250W, strain rad50, active compounds read low 0.99 | S. cerevisiae deletion strains, locus YNL271C, strain bni1, active compounds read low 0.984 | S. cerevisiae deletion strains, locus YNL298W, strain CLA4, active compounds read low 0.982 | S. cerevisiae deletion strains, locus YNL307C, strain MCK1, active compounds read low 0.998 | S. cerevisiae deletion strains, locus YNL322C, strain KRE1 (second series), active compounds read low 0.96 | S. cerevisiae deletion strains, locus YNL322C, strain KRE1, active compounds read low 0.987 | S. cerevisiae deletion strains, locus YNR049C, strain mso1, active compounds read low 0.96 | S. cerevisiae deletion strains, locus YNR052C, strain pop2, active compounds read low 0.98 | S. cerevisiae deletion strains, locus YOL006C, strain TOP1, active compounds read low 1.04 | S. cerevisiae deletion strains, locus YOL012C, strain htz1 0.836 | S. cerevisiae deletion strains, locus YOL147C, strain pex11, active compounds read low 0.994 | S. cerevisiae deletion strains, locus YOR001W, strain rrp6, active compounds read low 0.979 | S. cerevisiae deletion strains, locus YOR061W, strain CKA2, active compounds read low 0.999 | S. cerevisiae deletion strains, locus YOR069W, strain VPS5, active compounds read low 0.989 | S. cerevisiae deletion strains, locus YOR070C, strain gyp1, active compounds read low 0.974 | S. cerevisiae deletion strains, locus YOR080W, strain dia2, active compounds read low 0.957 | S. cerevisiae deletion strains, locus YOR083W, strain WHI5, active compounds read low 0.977 | S. cerevisiae deletion strains, locus YOR106W, strain vam3, active compounds read low 0.967 | S. cerevisiae deletion strains, locus YOR136W, strain idh2, active compounds read low 0.993 | S. cerevisiae deletion strains, locus YOR144C, strain elg1, active compounds read low 1 | S. cerevisiae deletion strains, locus YOR184W, strain ser1, active compounds read low 0.982 | S. cerevisiae deletion strains, locus YOR231W, strain MKK1, active compounds read low 0.989 | S. cerevisiae deletion strains, locus YOR265W, strain rbl2, active compounds read low 0.968 | S. cerevisiae deletion strains, locus YOR270C, strain vph1, active compounds read low 0.941 | S. cerevisiae deletion strains, locus YOR290C, strain snf2, active compounds read low 0.975 | S. cerevisiae deletion strains, locus YOR316C, strain cot1, active compounds read low 0.986 | S. cerevisiae deletion strains, locus YPL051W, strain arl3, active compounds read low 0.978 | S. cerevisiae deletion strains, locus YPL055C, strain LGE1, active compounds read low 1.02 | S. cerevisiae deletion strains, locus YPL078C, strain atp4, active compounds read low 0.965 | S. cerevisiae deletion strains, locus YPL106C, strain sse1, active compounds read low 0.931 | S. cerevisiae deletion strains, locus YPL240C, strain hsp82, active compounds read low 0.958 | S. cerevisiae deletion strains, locus YPL241C, strain CIN2, active compounds read low 0.991 | S. cerevisiae deletion strains, locus YPL256C, strain CLN2, active compounds read low 0.971 | S. cerevisiae deletion strains, locus YPR119W, strain clb2, active compounds read low 1 | S. cerevisiae deletion strains, locus YPR141C, strain kar3, active compounds read low 0.989 | S. cerevisiae deletion strains, locus YPR163C, strain tif3, active compounds read low 0.996 | S. cerevisiae deletion strains, locus YPR167C, strain met16, active compounds read low 0.987 | S. cerevisiae deletion strains, strain wtn01, active compounds read low 0.969 | S. cerevisiae strains, strain wild type, active compounds read low 0.992
